Experimental data reported in PubChem BioAssay AID686978 (National Center for Advancing Translational Sciences (NCATS), 2013).
Out of some 420,000 compounds screened, about 64,000 (15%) were called active. About 27% were inconclusive and are not listed. The call rests on the fitted dose curve; in most records, active means well fitted inhibition curve with a large enough effect; inconclusive means small, poorly fitted or top-dose-only effect; inactive means flat fitted curve, though single readings scatter. A selection follows. Where a call stands in place of a potency, no number is given.

Test: qHTS for Inhibitors of human tyrosyl-DNA phosphodiesterase 1 (TDP1): qHTS in cells in absence of CPT; further: nearly all actives have a fitted effect of over 55% in size
Details: DT40 Tdp1-/- hTDP1 cells, no CPT, ATP luminescence, 48 h; activity change, negative = growth inhibition: at 46.2 µM (top of the series)
Outline: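 A cellular qHTS used chicken DT40 cells lacking endogenous Tdp1 but carrying stably transfected human TDP1. Compounds were applied without camptothecin, and cell growth kinetics were judged by ATP-dependent luminescence after ≥48 hr.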
Potency means the concentration at half of the fitted maximal effect.

Structure (SMILES) | Potency
CC(C)Cc1nnc(NC(=O)CCc2ccccc2)s1 | inactive
NS(=O)(=O)c1ccc(NS(=O)(=O)/C=C/c2ccccc2)cc1 | inactive
COCCCNC(=O)CSc1nc2ccc(N3CCOCC3)cc2c(=O)n1CCc1ccccc1 | inactive
O=C(/C=C/c1cccs1)NCc1cccnc1 | inactive
Cc1cccc(OCCNC(=O)CSc2ccc(C(F)(F)F)cc2[N+](=O)[O-])c1 | 16.4 µM (active)
Cc1ccc(-c2c(C)n([O-])c3c([n+]2=O)CCC3)cc1 | inactive
Cc1ccc(-c2cc(N)on2)cc1 | inactive
CCCNC(=O)C(CC)n1nc(CC)n2c(cc3oc(C)cc32)c1=O (configuration not stated) | 20.6 µM (active)
Cc1ccc(/C=N/NC(=O)c2sccc2OCc2ccc(F)cc2)cc1 | 18.4 µM (active)
CCOCCCNC(=O)c1ccc(CS(=O)(=O)c2cccc(C(F)(F)F)c2)o1 | inactive
CC12CN(NC(=O)c3ccc(Cl)cc3)C3(C#N)CC1CCC23C (configuration not stated) | inactive
c1ccc(C(c2ccccc2)N2CCN(Cc3nnnn3C3CCCCC3)CC2)cc1 | 20.6 µM (active)
Clc1ccc2nc(-c3ccccc3)nc(C(Cl)Cl)c2c1 | 0.366 µM (active)
O=C(CSc1ccc(-c2ccccn2)nn1)Nc1ccccc1 | 18.4 µM (active)
COC(=O)c1cc(-c2cccs2)nc2ccccc12 | inactive
FC(F)(F)c1nnc2c3ccccc3c(Cl)nn12 | 6.51 µM (active)
Cc1nc2ccccc2nc1N/N=C/c1ccc(O)cc1O | 4.11 µM (active)
CS(=O)(=O)N1CCCC(C(=O)Nc2ccccc2C(F)(F)F)C1 (configuration not stated) | inactive
CCCS(=O)(=O)N1CCN(C(=O)c2cccs2)CC1 | inactive
CCOC(=O)c1cccc(NC(=O)C(Cc2ccccc2)NS(=O)(=O)c2cccc3nsnc23)c1 (configuration not stated) | 23.1 µM (active)
Cc1ccc(C(=O)N/C(=C\c2ccc(F)cc2)C(=O)NCCN2CCOCC2)cc1 | inactive
CCOc1ccc2nc(NCCNS(=O)(=O)c3ccccc3)c(C#N)cc2c1 | inactive
CC(CNS(=O)(=O)c1ccc(Br)cc1)CN(C)C (configuration not stated) | inactive
COc1ccccc1-c1nnc(SCC(=O)Nc2ccccc2)o1 | inactive
Cc1nn(-c2ccccc2)c(Cl)c1C(=O)Nc1ccccc1 | inactive

Structure (SMILES) | Potency
Cc1ccc(CSc2nnc(-c3cnccn3)n2C)cc1 | inactive
COC(=O)c1sccc1-n1cccc1C(=O)C(=O)N1CCCCC1 | inactive
O=C(Nc1ccccc1C(=O)N1CCCCCC1)c1ccccc1Cl | inactive
C/C(=C/C(=O)N1CCN(C)CC1)C(=O)O | inactive
CSc1nc(-c2ccco2)nn1C(=O)c1ccccc1Cl | inactive
CC(C)OCCCNc1nc2c(c(=O)n(Cc3ccccc3F)c(=O)n2C)n1C | inactive
COCCn1c(=O)c(C)nc2cnc(N(C)C)nc21 | inactive
OC(COc1ccc2c(c1)CCC2)CN1CCN(c2cccc(Cl)c2)CC1 (configuration not stated) | 18.4 µM (active)
CCOCc1nnc(NC(=O)CCC2CCCCC2)s1 | inactive
CC(=O)N/N=C/c1cc2c(cc1[N+](=O)[O-])OCO2 | inactive
Cc1ccccc1NC(=O)Cc1nc(COC(=O)c2cccnc2Cl)cs1 | inactive
Cc1ccc(C2c3[nH]c4ccccc4c3CCN2C(=O)c2cccc(C)c2)cc1 (configuration not stated) | 18.4 µM (active)
O=C(Nc1nnc(SCc2ccc(Cl)cc2Cl)s1)C1COc2ccccc2O1 (configuration not stated) | inactive
CC(Oc1ccccc1)C(=O)NN1Cc2ccccc2C1=N (configuration not stated) | inactive
COc1ccc(CN2CC(C(=O)NC3CCCCC3)CC2=O)cc1 (configuration not stated) | inactive
Cc1cc(C)c(NC(=O)CS(=O)CC(=O)Nc2cccnc2)c(C)c1 (configuration not stated) | inactive
O=C(COC(=O)CNS(=O)(=O)c1ccccc1)NC12CC3CC(CC(C3)C1)C2 | inactive
CC(=O)c1cccc(NC(=O)COc2ccc(S(=O)(=O)N3CCOCC3)cc2)c1 | inactive
CCOC(=O)c1ccc(NC(=O)C2CC(=O)Nc3nc4ccccc4n32)cc1 (configuration not stated) | inactive
Nc1ncc(S(=O)(=O)Nc2ccc(OC(F)(F)F)cc2)cn1 | inactive
COCCCN1C(=O)C(=O)/C(=C(/O)c2ccc3c(c2)CC(C)O3)C1c1cccnc1 (configuration not stated) | inactive
O=C(O)C(F)(F)C(NCc1ccccc1)c1ccccc1 (configuration not stated) | inactive
CCNC(=S)NNC(=O)C1CCN(Cc2ccccc2)CC1 | inactive
S=C(Cc1ccc(Cl)cc1)N1CCOCC1 | inactive
COc1ccc(CN2[C@@H](CC(=O)O)c3cc(F)ccc3S2(=O)=O)cc1 | inactive

Structure (SMILES) | Potency
COc1cncc(-c2cnc3sc(NCCc4ccccn4)nn23)c1 | 13 µM (active)
CCOc1ccc(NS(=O)(=O)c2ccc(OCC(=O)NCCCOC)cc2)cc1 | inactive
CC1(C)C(c2cccs2)=[N+]([O-])C2(CCCCC2=O)N1O (configuration not stated) | inactive
O=C(NCc1ccccc1Cl)c1csc([C@@H]2O[C@H](CO)[C@@H](O)[C@H]2O)n1 | inactive
Cc1cccc(NC(=O)Nc2cccc(Oc3c(F)c(F)c(F)c(F)c3F)c2)c1 | 18.4 µM (active)
CC(=O)Nc1nc2ccccc2n1Cc1ccc(C)cc1 | 13 µM (active)
COc1cccc2cc(C(=O)N3CCN(C(=O)c4ccccc4)CC3)c(=O)oc12 | inactive
O=c1c2ccccc2ncn1/N=C/c1ccccc1 | inactive
Cc1ccc(C)c(N2CCN(Cc3nnc(-c4ccccc4)o3)CC2)c1 | inactive
COc1cc(NC(=O)c2cccs2)ccc1NC(=O)c1ccccc1Cl | inactive
COc1ccc(CNC(=O)c2ccc(-c3cccnc3)c3ccoc23)cc1OC | 18.4 µM (active)
CCc1ccc(Nc2nn3c(=O)c4cc5c(cc4nc3s2)OCO5)cc1 | inactive
CSc1nc(C)nc2c1c(=O)n(C)c(=O)n2C | inactive
Cc1ccc2nc(-c3ccncc3)cc(C(=O)Nc3ccc(OC(F)F)cc3)c2c1 | 9.2 µM (active)
Cc1c(CCC(=O)O)c(=O)oc2c(C)c(OCc3ccccc3Cl)ccc12 | inactive
CCCS(=O)(=O)Nc1cccc(-c2cn3ccsc3n2)c1 | 25.9 µM (active)
COc1ccc(CCNC(=O)c2ccc(CS(=O)(=O)c3ccc(Br)cc3)o2)cc1OC | 14.6 µM (active)
CCCCn1c(N)c(N(Cc2ccccc2OC)C(=O)COc2cc(C)ccc2Cl)c(=O)[nH]c1=O | inactive
CNC(=S)Nc1ccc([N+](=O)[O-])cc1 | inactive
CC(=O)c1ccc(NC(=O)c2ccc3c(Cl)c4c(nc3c2)CCCC4)cc1 | 18.4 µM (active)
COc1cc2c(C(=O)O)c(C)n(C)c2c2ccccc12 | inactive
CC(C)[C@H](CO)Nc1nc(Nc2cc(N)cc(Cl)c2)c2ncn(C(C)C)c2n1 | 2.99 µM (active)
Cc1nc([N+](=O)[O-])c(NCCCO)n1Cc1ccccc1 | inactive
Fc1ccc2[nH]c3c(N4CCN(Cc5ccc6c(c5)OCO6)CC4)ncnc3c2c1 | 2.31 µM (active)
CCCC(=O)Nc1nnc(-c2ccccc2)o1 | inactive

Structure (SMILES) | Potency
O=C(O)C1C2C=CC(C2)C1C(=O)NCc1ccccc1 (configuration not stated) | inactive
CCCc1nc(-c2cc3cc(C)ccc3[nH]c2=O)no1 | inactive
CC(Sc1nc2c([nH]c3ccccc32)c(=O)n1C)c1ccccc1 (configuration not stated) | 18.4 µM (active)
O=C(O)c1ccccc1-c1ccccc1C(=O)Nc1nccs1 | inactive
CSc1nnc(C2CCCN(CC(=O)Nc3ccccc3N3CCOCC3)C2)n1C(C)C (configuration not stated) | inactive
Cc1cc(-c2ccc(C)c(S(=O)(=O)NCCCN(Cc3ccccc3)C(C)C)c2)on1 | 13 µM (active)
O=C(Cn1c(=O)sc2ccccc21)Nc1nc2c(s1)CCCC2 | inactive
Cc1nn(C)c(C)c1S(=O)(=O)N1CCc2ccccc21 | inactive
CC(=O)Nc1ccc(NC(=O)COC(=O)C2CCC(C(C)(C)C)CC2)cc1 (configuration not stated) | inactive
COc1cc(NC(=S)NCc2ccco2)c(OC)cc1Cl | inactive
O=C1C=C(c2ccccc2)CCC1 | inactive
COC(=O)Cn1cc(C(=O)c2cccs2)c2ccccc21 | inactive
COC(=O)CNC(=O)c1ccccc1[N+](=O)[O-] | inactive
CCc1noc(C)c1C(=O)NCCN1Cc2cc(OC)ccc2OC(CC)C1 (configuration not stated) | inactive
CN(C)CCCN1C(=O)CSC1c1ccc([N+](=O)[O-])cc1 (configuration not stated) | inactive
CCCc1nn2c(=O)cc(COC(=O)c3ccc(NC(=O)C(C)Oc4ccccc4)cc3)nc2s1 (configuration not stated) | inactive
c1ccc(CCC2=NCCn3cccc32)cc1 | inactive
CC(=O)Nc1nc(N(C)C)nc(N(C)C)n1 | inactive
COc1cc(C2C3=C(CCCC3=O)OC3=C2C(=O)CCC3)ccc1OCC(=O)Nc1ccccc1 | inactive
Cn1c(=O)c(=O)n(C)c2cc(S(=O)(=O)NCCN3CCN(c4ccccc4F)CC3)ccc21 | inactive
COc1cccc(CNc2nccn(-c3ccc(OC)c(OC)c3)c2=O)c1 | inactive
CN(C(=O)Nc1ccc(Cl)cc1)n1cnc2ccccc2c1=O | inactive
